# Shown are actives, neighbours in structure and some others; about 5.1% of the full set was active somewhere.
# S1P3 antag – blocks the human S1P3 receptor; inhibition, % at 4.98 µM; CHO S1P3 NFAT-BLA reporter, FRET fluorescence, antagonist mode; 170,000 tested, 0.27% active; Q99500; AID 485;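 active means inhibition above the plate cutoff, the mean inhibition of test wells on that plate plus 3 SD, cut at about 28% in these data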;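 further: cells challenged with S1P at its EC80 of 0.8 µM; blue over green emission ratio from cleaved BLA substrate after 4 h stimulation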
# ROMK mod – modulates human ROMK potassium channel activity | P48048 | Tet-inducible ROMK, thallium flux fluorescence; actives lie on both sides | 130,000 tested, 2% active | B-score at 10 µM;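 active means signal ratio slope over the read window, or its plate-corrected B-score, at least 3 SD from the plate mean, either direction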;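 further: B-score of the F/F0 ratio slope over 7 to 12 s after thallium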
# S1P4 antag – human S1P4 receptor antagonism | S1P4-expressing cells, antagonist mode, reporter read-out | inhibition, % at 4.98 µM | 220,000 tested, 0.26% active; in the data active means inhibition above about 29%
# RAM network inh – yeast RAM network inhibition; S. cerevisiae dse1pr::URA3 reporter, 5-FOA growth OD615, 2 d; analog-sensitive cbk1-as2 kinase mutant strain; inhibition, % at 50 µM; 190,000 tested, 1.8% active; AID 868;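 active means inhibition above a set limit, 3 SD over mean compound inhibition, cut at about 8.4% in these data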;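 further: inhibition rescues growth on 5-FOA so higher OD means more RAM inhibition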
# KCC2 mod – modulators of human KCC2 chloride dependent transport; KCC2 cells, thallium flux FluoZin-2 fluorescence; 190,000 tested, 2.2% active; B-score of Tl+ flux slope (higher = more flux/activation; lower = inhibition) at 10 µM;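 active means thallium flux slope and its plate-corrected score both differing from the plate sample mean at a set confidence after two filtering rounds, in either direction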;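 further: slope of fluorescence scaled to starting intensity during 10 to 20 s after thallium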
# S1P4 ag – agonists of human S1P4 receptor | O95977 | S1P4-expressing cell line, agonist reporter assay | activation, % at 4.98 µM | 220,000 tested, 0.35% active | AID 1509; in the data active means activation above about 11%
# RAM efflux-def – RAM network inhibitors in efflux-deficient yeast; 1,200 tested, under 10 active; S. cerevisiae efflux-deficient reporter strain, 5-FOA growth OD615, 2 days; max inhibition, %; shares compounds with RAM network inh; AID 1305; call rule not given here
# Hits are given with their value; – = inactive; · = not tested or not shown.
SMILES,S1P3 antag,ROMK mod,S1P4 antag,RAM network inh,KCC2 mod,S1P4 ag,RAM efflux-def
O=c1c2ccccc2nc(SCc2cccc(F)c2)n1-c1cccc(S(=O)(=O)N2CCCC2)c1,–,–,–,12.7,–,–,–
COc1cccc(/C=C/C(=O)OCC(=O)Nc2cc(C(F)(F)F)ccc2Cl)c1,–,·,–,11.5,–,–,–
CO/N=C/c1ccc(OC)c(Oc2nc(OC)cc(OC)n2)c1,–,–,–,–,–,–,·
O=C(Nc1ccccc1Cl)c1cccc(COc2cc(Cl)ccc2Cl)c1,·,–,–,12,–,–,–
CC(=C\c1ccccc1)/C=C1/SC(=S)N(CCC(=O)Nc2ccccn2)C1=O,–,–,–,–,–,–,·
O=C(c1cccc(-c2ccc(O)cc2)c1)N1CCN(c2ccc(F)cc2)CC1,–,–,–,–,–,–,·
CCOc1ccc(/C=C/C(=O)NCCc2ccc(OC)c(OC)c2)cc1,–,–,–,–,–,–,·
O=c1c2ccccc2c(C=NCCc2ccccc2)c(O)n1Cc1ccccc1,·,·,–,13,·,–,–
CN1/C(=C\C=C2/C(=O)Oc3ccccc3C2=O)C(C)(C)c2ccccc21,–,·,–,21,–,–,–
O=C(c1cc(COc2ccc(F)cc2Cl)on1)N1CCCC(c2ccccc2)C1 (centres undefined),–,–,–,13.1,–,–,–
CCCCn1c(O)c(/C=C/C=C/C=Nc2ccccc2)sc1=S,–,–,–,13,–,–,–
Cc1cccc(Nc2nnc(SCC3CCCCO3)s2)c1 (centres undefined),–,·,–,14.5,–,–,–
O=C1CCC/C(=N/NC(=O)C2CCN(S(=O)(=O)c3cccs3)CC2)C1,–,–,–,–,–,–,·
Cc1cc(C(F)F)n2nc(C(=O)Nc3sc4c(c3C#N)CCC4)nc2n1,–,–,–,–,–,–,·
CCn1c(CCNC(=O)c2ccc(Cl)c(Cl)c2)nnc1SCCOc1ccc(OC)cc1,·,–,–,16,·,–,–
COc1cccc(-c2nc(CS(=O)CC(=O)NC3CCCC3)c(C)o2)c1 (centres undefined),–,·,–,–,·,–,·
O=C(COC(=O)c1cccnc1Cl)c1ccc(OC(F)F)cc1,–,–,–,–,–,–,·
CCC(=O)N1CCc2cc(S(=O)(=O)NC(Cc3ccccc3)C(=O)NC3CCCCC3)ccc21 (centres undefined),–,–,–,14,–,–,–
Cc1cc(C)n2nc(C(=O)NC3CCCc4ccccc43)nc2n1 (centres undefined),–,–,–,–,–,–,·
Cc1ccc(-c2ccc(C(=O)NCc3ccccc3)o2)c2ccccc12,–,–,–,12.5,–,–,–
CCOC(=O)c1ccc(NC(=O)CN2C(=O)CSCC2=O)cc1,–,·,–,–,–,–,·
O=C(O)CCC(=O)Nc1ccc(Oc2ncnc3cc(Cl)ccc23)nc1,–,–,–,·,–,–,·
Cc1cc2oc3c(c(=O)c2cc1C)C(c1ccc(F)cc1)N(CCCN1CCOCC1)C3=O (centres undefined),–,·,–,–,–,–,·
COc1ccc(CCN2C(=O)/C(=C\c3ccco3)SC2=S)cc1OC,–,–,–,11.9,–,–,–
Cn1nc(C(F)(F)F)c(-c2cccc(C(F)(F)F)c2)c1NC(=O)CSCC(=O)O,–,–,–,·,–,–,·
CCCN1C(=O)/C(=C\C=C2/Sc3ccccc3N2CC)SC1=S,–,–,–,–,·,–,·
Cc1ccc(-n2cccc2/C=C2\C(=N)N3N=C(c4ccco4)SC3=NC2=O)cc1,–,–,–,–,–,–,·
CCCCCOc1ccc(C(=O)OCC(=O)Nc2cc(C)c(C)cc2[N+](=O)[O-])cc1,–,–,–,11.6,–,–,–
CCC(C)NC(=O)c1ccccc1NC(=O)c1ccc(CSc2ccccc2)cc1 (centres undefined),–,–,–,20,–,–,–
O=C(NCc1ccco1)c1ccc(-c2cccc(Cl)c2)o1,–,·,–,–,·,–,·

# From PubChem
